In the supplement of paper PMC6555819:

What was measured:
Experiment in all cases: PBM binding z-score (relative to random genomic background probes); higher = stronger binding; sequences stand for … in GC…GCGATTGACAGCGTAGAATGAAGG
[1] = test system: FXR:RXRa (NR concentration 270 nM, RXRa partner concentration 90 nM)
Summary of the method: (§1)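 Custom Agilent 4×180K protein-binding microarrays carried double-stranded probes. Their 34-nt variable regions held direct-repeat seeds, single-nucleotide variants, half-site ablations and random human genomic background sequences. Arrays were incubated 1 h with ligand-free nuclear receptor dimers in PBS pH 7.4, 2% milk, 0.02% Triton X-100, 1 mM DTT, 0.2 mg/mL BSA and 0.4 mg/ml salmon testes DNA. Antibodies against each partner (one per run) detected binding, and scanned fluorescence was regression-normalized. Binding z-scores use random background probes as reference.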

[2] = test system: LXRa:RXRa (NR concentration 270 nM, RXRa partner concentration 90 nM)
Summary of the method: as §1

[3] = test system: LXRa homodimer (NR concentration 270 nM)
Summary of the method: as §1

[4] = test system: LXRb:RXRa (NR concentration 270 nM, RXRa partner concentration 90 nM)
Summary of the method: as §1

[5] = test system: LXRb homodimer (NR concentration 270 nM)
Summary of the method: as §1

[6] = test system: PPARa:RXRa (NR concentration 270 nM, RXRa partner concentration 90 nM)
Summary of the method: as §1

[7] = test system: PPARg:RXRa (NR concentration 180 nM, RXRa partner concentration 90 nM)
Summary of the method: as §1

[8] = test system: PPARg:RXRa 270nM:90nM, anti-RXR (NR concentration 270 nM, RXRa partner concentration 90 nM)
Summary of the method: as §1

[9] = test system: PPARg:RXRa 30nM:10nM, anti-RXR (NR concentration 30 nM, RXRa partner concentration 10 nM)
Summary of the method: as §1

[10] = test system: PPARg:RXRa 90nM:30nM, anti-RXR (NR concentration 90 nM, RXRa partner concentration 30 nM)
Summary of the method: as §1

[11] = test system: PPARg:RXRa DBDmut IVT, anti-RXR (DBD mutation: RXRa K156A/R161A, NR concentration 270 nM, RXRa partner concentration 90 nM)
Summary of the method: as §1

[12] = test system: PPARg:RXRa IVT, anti-PPARg (NR concentration 270 nM, RXRa partner concentration 90 nM)
Summary of the method: as §1

[13] = test system: PPARg DBDmut:RXRa IVT, anti-PPARg (DBD mutation: PPARg1 K132A/R137A, NR concentration 270 nM, RXRa partner concentration 90 nM)
Summary of the method: as §1

[14] = test system: PPARg DBDmut IVT, anti-PPARg (DBD mutation: PPARg1 K132A/R137A, NR concentration 270 nM)
Summary of the method: as §1

[15] = test system: PPARg homodimer (NR concentration 180 nM)
Summary of the method: as §1

[16] = test system: PXR:RXRa (NR concentration 270 nM, RXRa partner concentration 90 nM)
Summary of the method: as §1

[17] = test system: PXR homodimer (NR concentration 270 nM)
Summary of the method: as §1

[18] = test system: RARa:RXR (NR concentration 270 nM, RXRa partner concentration 90 nM)
Summary of the method: as §1

[19] = test system: RARa homodimer (NR concentration 270 nM)
Summary of the method: as §1

[20] = test system: RARb:RXRa (NR concentration 270 nM, RXRa partner concentration 90 nM)
Summary of the method: as §1

Sequence	PBM binding z-score [1]	PBM binding z-score [2]	PBM binding z-score [3]	PBM binding z-score [4]	PBM binding z-score [5]	PBM binding z-score [6]	PBM binding z-score [7]	PBM binding z-score [8]	PBM binding z-score [9]	PBM binding z-score [10]	PBM binding z-score [11]	PBM binding z-score [12]	PBM binding z-score [13]	PBM binding z-score [14]	PBM binding z-score [15]	PBM binding z-score [16]	PBM binding z-score [17]	PBM binding z-score [18]	PBM binding z-score [19]	PBM binding z-score [20]
CGTCCAAGGTCAATGCTTGGTCAGTGAAAGCATT	6.4	4.57	0.472	3.42	0.327	4.9	3.44	4	0.746	2.46	2.65	3.19	-0.682	-0.881	3.32	3.86	0.527	4.45	0.0669	5.03
GCTCGGAGGACAAGGTCAGATCTTTGTCCGTAGA	2.14	2.12	-0.175	1.87	-0.0535	2.68	0.835	1.44	-0.124	0.769	-0.309	0.755	-0.782	-0.686	0.86	1.87	-0.322	2.22	-0.579	3.52
ATCTCTAGGTAACCAAGTTCAGTGATTGCCGAAC	0.358	0.717	0.794	0.577	0.713	1	0.254	0.803	0.204	0.579	3.9	2.88	1.17	1.33	0.823	1.96	2.46	0.708	0.307	1.18
TAGAGTAGGTTACCAATGGGGCATTCAGCTTTCT	0.195	1.62	0.13	1.22	1.02	1.68	1.3	1.96	1.16	1.72	4.68	4.33	0.638	0.725	1.06	0.312	0.223	0.669	1.18	1.33
CCGACTGGGGCAAGGGTTACCATACTCAGTACGA	0.0555	0.199	-0.283	0.579	-0.86	3.84	8.6	7.56	6.82	7.87	3.17	4.93	-0.628	-1.19	0.0321	0.443	-0.412	1.53	-0.348	1.57
CGTCAAAGTTTAAGGTAACGTAACAGAAAGCAGC	0.503	0.447	-0.218	0.466	-0.063	0.794	0.72	1.11	0.465	0.749	-0.15	0.591	0.678	-0.068	0.325	0.369	0.0704	0.975	0.46	2.12
AGAATCAGGTTAAGATCAGGGAAACAGAATACAT	0.729	0.662	0.295	0.799	0.474	1.68	1.18	1.05	0.692	0.624	2.26	2.1	1.36	1.33	1.01	0.297	1.14	0.552	1.62	1.1
ATATGTAGGTTACATACGGGTCATTCAGGCTATG	2.41	4.56	1.98	2.83	0.718	4.43	6.06	4.92	2.62	4.19	7.45	7.06	2.47	2.75	1.74	3.1	0.979	3.65	0.636	2.33
AGAACGAGGGCAATGAGTCGATAGCACGGGTGGC	0.187	-0.15	-0.625	-0.448	-0.595	1.03	1.41	0.849	0.0259	0.789	3.4	2.38	-0.0536	-0.236	-0.174	0.0741	0.415	-0.0854	-0.378	1.9
CCTACTGAGCCACGAAAGGTCATTGATTCAGTGA	3.68	5.05	5.31	4.22	1.09	4.21	1.27	2.77	0.973	1.93	0.983	1.29	-0.156	0.271	3.9	5.33	2.61	5.69	3.37	3.95
ATATTTAGGTTATCGGGTCATTCAGTTTGCGCAT	3.46	3.38	3.11	3.44	2.37	4.75	5.55	5.51	3	4.66	6.89	6.64	4.67	4.42	4.15	3.9	8.95	4.06	4.33	2.93
ATCTCTAGGTAAGCAAGTTCAGTGAATGCCGAAC	0.021	0.323	0.32	-0.00291	0.392	0.496	0.0727	0.538	0.367	0.23	1.64	1.7	0.134	-0.0297	0.55	1.37	1.12	0.257	0.268	0.858
AGAACGAGGGCACGCTCAGTTGATAGCAGAGTAG	0.582	0.413	-0.836	0.0167	-0.804	2.06	2.08	1.64	0.279	0.796	3.98	4.09	0.654	0.271	0.0615	0.642	0.028	0.591	-0.377	2.64
CAGCCTAGGTCAGGGCCAGTAGAGGAGGAACGTT	1.51	0.675	-0.538	0.358	-1.25	1.97	0.595	0.833	-0.754	0.0745	1.54	1.51	-1.47	-0.919	1.22	-0.278	-0.736	0.769	-0.574	3.42
GCTGCTAGGTCAGCTTGGTCAGCTAACGGGTACG	1.35	0.704	-0.534	0.334	0.0113	1.22	0.479	0.718	-0.549	-0.0941	3.14	2.46	-1.08	-1.08	0.887	0.168	-0.979	0.718	-0.683	3.29
AGAATAAGGTTACCAAAGATCAGGGAAACGCTTG	1.76	5.91	0.165	2.57	-0.0188	2.93	1.84	2.41	0.732	1.67	2.55	2.26	1.2	1.13	0.8	1.03	0.338	1.61	0.942	2.57
CATACAGGCTCAGCTAGGCCAGAGTAGGGACGGC	-0.48	-0.677	-0.674	-1.16	-0.846	-0.795	0.181	-0.549	-0.529	-0.694	-0.65	-0.492	0.0955	-0.224	0.112	-0.899	-0.356	-0.727	-0.19	-0.283
CCGACTTGGGCAAGGTTACCATAACGCACAGCCA	0.05	0.652	-0.339	0.538	-0.76	0.821	0.77	0.417	-0.317	0.00151	0.0909	0.144	-0.175	-0.816	0.358	0.327	0.162	0.774	0.309	0.889
ATCTCTAGGTAGAAGTTCAGTGAATCCCGAGGAT	0.0471	0.223	0.0969	0.0752	0.257	2.6	4.33	5.62	4.14	5.52	0.0712	1.23	0.95	0.43	0.271	0.947	1	0.436	0.785	1.07
TTACCCAGGTGAAGGTCGTTGATCCCTCTGTAGA	1.67	1.53	-0.000155	1.21	-0.632	1.77	0.932	1.73	0.687	1.04	1.24	2.58	-0.304	-0.0545	0.499	1.12	0.0205	1.6	-1.08	1.23
AGTCAAAGTTCAGGACGGGGTAACGTAAAGCACG	4.41	4.06	1.34	2.69	1.48	3.58	4.9	5.07	2.19	4.12	0.312	2.3	1.25	1.24	1.87	3.66	1.28	3.45	1.36	4.13
GCTAGCAGGCCATTTAGGTCACTCAATGACGGGC	0.265	-0.00867	-0.241	-0.158	-1.25	1.67	0.871	0.498	-0.134	0.454	1.71	2.41	-0.196	-1.01	-0.0591	0.564	0.12	0.658	-0.306	1.8
CCTACTGGGACATCAGGTCATTGATATCAACGTT	1.42	1.88	2.8	2.06	0.52	2.67	2.46	3.36	1.61	3.06	4.19	4.32	0.344	0.76	1.84	1.82	1.56	2.04	0.755	1.99
TCTAGCAGGCCAGAGGGTCTCTCAAGAGGTACGG	-1.4	-0.676	-0.763	-0.66	-1.71	-0.298	0.13	0.975	1.38	1.06	0.543	-0.453	-1.92	-1.94	-0.634	-0.569	-1.12	-0.436	-0.894	-0.239
ATCTCTAGGTAACCAAGTTCGGTGAATGCCGAAC	0.162	0.167	0.0553	0.11	0.555	0.569	0.336	0.74	0.0695	0.909	3.09	2.93	1.06	1.09	0.509	0.501	0.469	0.415	0.268	0.571
TCTGCTAGGTCAACGATGGTCAGGTAATCTGCTA	3.43	2.96	0.163	1.53	-0.249	3.19	2.74	3.06	2.01	2.65	4.42	4.19	0.0564	-0.0875	0.216	1.61	-0.526	2.34	-0.895	3.93
CGTCCAAGGTCAATCCTAGGTCAGTGAAAGCATT	7.14	5.85	3.44	4.8	1.43	5.47	4.38	4.75	1.43	3.63	3.45	4.04	0.153	0.742	6.19	5.13	0.983	6.44	1.8	5.33
CGAACCAGGTCAGAACAGGACAGTGAAGGATGAT	2.83	1.68	0.0841	0.939	-0.216	2.43	2.14	1.88	0.485	1.32	3.56	3.58	0.325	-0.243	1.16	1.66	-0.119	1.4	0.21	3.05
